Where “and” joins values, the source holds several entries; their conditions need not be identical. Equal values may be shown once. Hit rate of the full screen: of about 3,200 compounds, about 300 (9.4%) showed activity. Only a selection was taken, and actives are over-represented in it overall.
System: A673/TR/shEF
Assay: cell viability (LOESS-normalised, relative to median of negative controls) (log2 ratio); higher = more viable cells (less compound effect), active = hit call of the paper (over 3 MAD below the median)
Settings: treatment time: 72 h
Method in brief: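 Doxycycline, present or absent from 24 h before compounds, was used to induce EWS-FLI1 shRNA knockdown in A673/TR/shEF Ewing sarcoma cells at 1,500 per well in 384-well plates. Cells then received library compounds at two or more concentrations, or DMSO controls, for three days. Viability was measured by CellTiter-Glo luminescence on an Envision reader, and per-plate LOESS correction, division by the negative-control median and log2 transformation followed.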

[1] = 0.25 µM, library screen: screen1, EWS-FLI1 expression: high (no doxycycline)
[2] = 0.25 µM, library screen: screen1, EWS-FLI1 expression: low (doxycycline-induced shRNA knockdown)
[3] = 2.5 µM, library screen: screen1, EWS-FLI1 expression: high (no doxycycline)
[4] = 2.5 µM, library screen: screen1, EWS-FLI1 expression: low (doxycycline-induced shRNA knockdown)
[5] = 0.25 µM, library screen: screen2, EWS-FLI1 expression: high (no doxycycline)
[6] = 0.25 µM, library screen: screen2, EWS-FLI1 expression: low (doxycycline-induced shRNA knockdown)
[7] = 2.5 µM, library screen: screen2, EWS-FLI1 expression: high (no doxycycline)
[8] = 2.5 µM, library screen: screen2, EWS-FLI1 expression: low (doxycycline-induced shRNA knockdown)
[9] = 0.025 µM, library screen: screen1, EWS-FLI1 expression: high (no doxycycline)
[10] = 0.025 µM, library screen: screen1, EWS-FLI1 expression: low (doxycycline-induced shRNA knockdown)
[11] = 25 µM, library screen: screen1, EWS-FLI1 expression: high (no doxycycline)
[12] = 25 µM, library screen: screen1, EWS-FLI1 expression: low (doxycycline-induced shRNA knockdown)

Measured: cell viability (log2)

Cc1[nH]c2ccccc2c1CN(C)C
inactive: [1] 0.0738 | [2] 0.0842 | [3] 0.116 | [4] 0.138

NC(C(=O)O)c1cc(=O)[nH]o1 (centres undefined)
inactive: [5] 0.0457 | [6] -0.00138 | [7] 0.0296 | [8] 0.048

C=C1C([C@]2(C)C(CC(=O)OC)[C@@](C)(COC(C)=O)OC(=O)C[C@@H]2OC(C)=O)[C@@H](OC=O)[C@H](OC(=O)C(OC(C)=O)C(C)CC)[C@@]2(C)[C@H](c3ccoc3)CC(=O)C12O (some centres undefined)
inactive: [1] 0.0373 | [2] -0.0517 | [3] 0.0516 | [4] -0.0237

C/C(O)=C(\C#N)C(=O)Nc1cc(Br)ccc1Br
active: [3] -0.396 | [11] -0.451
inactive: [9] 0.198 | [10] -0.0693 | [1] 0.124 | [2] -0.0251 | [5] 0.133 | [6] 0.0965 | [4] -0.0427 | [7] 0.0403 | [8] 0.0594 | [12] -0.00927

COc1cc2ccc(=O)oc2c2ccoc12
inactive: [1] 0.222 | [2] 0.132 | [3] 0.248 | [4] 0.164

CCN(CC)C(=O)NC1C=C2c3cccc4[nH]cc(c34)CC2N(C)C1 (centres undefined)
inactive: [5] 0.194 | [6] 0.105 | [7] 0.116 | [8] 0.101

O=[N+]([O-])c1ccc(O[C@@H]2O[C@H](CO)[C@@H](O)[C@H](O)[C@H]2F)c([N+](=O)[O-])c1
inactive: [5] 0.132 | [6] 0.00815 | [7] 0.0628 | [8] 0.111

COc1c2c(cc3c1OCO3)[C@]13C=C[C@H](OC)C[C@H]1N(C2)CC3O (some centres undefined)
inactive: [1] 0.0348 | [2] 0.0745 | [3] 0.0133 | [4] 0.0521

COP(=S)(OC)SCn1nnc2ccccc2c1=O
active: 8.3 µM, library screen: screen3, EWS-FLI1 expression: high (no doxycycline) -0.267 | 25 µM, library screen: screen3, EWS-FLI1 expression: high (no doxycycline) -0.422
inactive: 0.103 µM, library screen: screen3, EWS-FLI1 expression: high (no doxycycline) -0.0814 | 0.103 µM, library screen: screen3, EWS-FLI1 expression: low (doxycycline-induced shRNA knockdown) 0.0283 | [1] -0.0615 | [2] 0.0291 | 0.308 µM, library screen: screen3, EWS-FLI1 expression: high (no doxycycline) -0.0468 | 0.308 µM, library screen: screen3, EWS-FLI1 expression: low (doxycycline-induced shRNA knockdown) 0.0348 | 0.926 µM, library screen: screen3, EWS-FLI1 expression: high (no doxycycline) -0.0952 | 0.926 µM, library screen: screen3, EWS-FLI1 expression: low (doxycycline-induced shRNA knockdown) 0.162 | [3] 0.00869 | [4] 0.101 | 2.8 µM, library screen: screen3, EWS-FLI1 expression: high (no doxycycline) -0.136 | 2.8 µM, library screen: screen3, EWS-FLI1 expression: low (doxycycline-induced shRNA knockdown) 0.125 | 8.3 µM, library screen: screen3, EWS-FLI1 expression: low (doxycycline-induced shRNA knockdown) 0.196 | 25 µM, library screen: screen3, EWS-FLI1 expression: low (doxycycline-induced shRNA knockdown) 0.00265

CNC(=O)CSP(=S)(OC)OC
inactive: [1] 0.102 | [2] 0.0684 | [3] 0.15 | [4] 0.0982

CCCN1CCc2cccc3c2[C@H]1Cc1ccc(O)c(O)c1-3
inactive: [5] 0.161 | [6] 0.0862 | [7] 0.178 | [8] 0.107

CC(C)=CCOc1c2occc2cc2ccc(=O)oc12
inactive: [1] 0.059 | [2] 0.0156 | [3] 0.0916 | [4] -0.0403

Clc1ccc(C(c2ccc(Cl)cc2)C(Cl)(Cl)Cl)cc1
inactive: [1] 0.0479 | [2] 0.0234 | [3] 0.0726 | [4] 0.147

CN(C)C(=S)SSC(=S)N(C)C
active: [1] -2.91 | [2] -2.1 | [3] -2.99 | [4] -2.02

C[C@]12CC[C@@H](O)C[C@@H]1CC[C@@H]1[C@@H]2CC[C@]2(C)[C@@H](O)CC[C@@H]12
inactive: [5] 0.0177 | [6] 0.137 | [7] 0.141 | [8] 0.0662

COS(C)(=O)=O
inactive: [1] 0.0621 | [2] 0.0487 | [3] 0.0611 | [4] -0.0183

O=P(O)(O)Cc1ccccc1
active: [3] -0.281 | [4] -0.453 | [11] -0.356 | [12] -1.06
inactive: [9] 0.115 | [10] -0.0367 | [1] 0.209 | [2] -0.089

CC12CCC3C(CC=C4CC(OS(=O)(=O)O)CCC43C)C1CCC2=O (centres undefined)
inactive: [5] 0.0737 | [6] -0.00205 | [7] 0.0312 | [8] 0.0129

CCC1(O)CC(OC2CC(N(C)C)C(O)C(C)O2)c2c(cc3c(c2O)C(=O)c2c(O)cccc2C3=O)C1C(=O)OC (centres undefined)
inactive: 0.025 µM, library screen: screen2, EWS-FLI1 expression: high (no doxycycline) -0.0129 | 0.025 µM, library screen: screen2, EWS-FLI1 expression: low (doxycycline-induced shRNA knockdown) 0.0193 | [5] 0.135 | [6] -0.0369
active: [7] -0.409 | [8] -0.0756 | 25 µM, library screen: screen2, EWS-FLI1 expression: high (no doxycycline) -4.23 | 25 µM, library screen: screen2, EWS-FLI1 expression: low (doxycycline-induced shRNA knockdown) -3.71

CC[C@@]1(O)C[C@H](OC2C[C@@H](N(C)C)C(O)C(C)O2)c2c(cc3c(c2O)C(=O)c2c(O)ccc(O)c2C3=O)[C@H]1C(=O)OC (some centres undefined)
active: [3] -0.221
inactive: [1] 0.0817 | [2] 0.158 | [4] 0.00788

CC[C@@]1(O)C[C@H](O[C@H]2C[C@H](N(C)C)[C@H](O)[C@H](C)O2)c2c(cc3c(c2O)C(=O)c2c(O)cccc2C3=O)[C@H]1C(=O)OC
active: [3] -1.99 and -0.594 | [4] -0.405 and -0.193
inactive: [1] 0.0584 and -0.0862 | [2] -0.00295 and 0.0558

Cc1o[nH]c(=O)c1CC(N)C(=O)O (centres undefined)
inactive: [5] 0.115 | [6] 0.0119 | [7] 0.0854 | [8] 0.0272

COc1ccc2c3c1O[C@H]1C(=O)CC[C@@]4(O)C(C2)N(CC2CC2)CCC314 (some centres undefined)
inactive: [5] 0.143 | [6] 0.0949 | [7] -0.028 | [8] 0.00345

C[C@]12CCC3C(CC[C@H]4C[C@@H](Cl)CC[C@]34C)C1CCC2=O (some centres undefined)
inactive: [1] 0.0861 | [2] 0.0822 | [3] 0.109 | [4] 0.0908

CC1CC(Cl)CCC1C(=O)OC(C)(C)C (centres undefined)
inactive: [1] -0.0203 | [2] 0.0889 | [3] 0.151 | [4] 0.103

Cn1c(=O)c2c(ncn2CCCl)n(C)c1=O
inactive: [1] 0.086 | [2] -0.0151 | [3] -0.000593 | [4] 0.00538

CC(=O)O[C@H]1C[C@@H](OC(C)=O)C(C)(C)C2C[C@@H](OC(C)=O)[C@]3(C)C(CC[C@@]4(C)[C@H](c5ccoc5)C[C@H]5O[C@]543)[C@]21C (some centres undefined)
inactive: [1] 0.134 | [2] 0.0408 | [3] 0.129 | [4] 0.147

C[C@@H]1O[C@H](C[N+](C)(C)C)C[C@H]1O
inactive: [5] 0.143 | [6] 0.0741 | [7] 0.116 | [8] -0.0161

CCCN(CCC)C1CCc2cccc(O)c2C1 (centres undefined)
inactive: [5] 0.114 | [6] 0.0781 | [7] 0.143 | [8] 0.0595

CC(C)[C@]12O[C@H]1[C@@H]1O[C@@]13[C@@]1(C)CCC4=C(COC4=O)[C@@H]1C[C@@H]1O[C@@]13C2=O
active: [1] -2.66 | [2] -3.01 | [3] -3.24 | [4] -2.91

CC(C)c1ccc2c(c1O)CCC1C3=C(CCC21C)C(=O)OC3 (centres undefined)
inactive: [1] 0.0257 | [2] 0.104 | [3] 0.151 | [4] 0.343

O=C1C(Cl)=C(Cl)C(=O)C(Cl)=C1Cl
inactive: [1] 0.0885 | [2] 0.0373 | [3] 0.114 | [4] 0.156

ClC1C(Cl)C(Cl)C(Cl)C(Cl)C1Cl (centres undefined)
inactive: [1] 0.118 | [2] 0.0584 | [3] 0.159 | [4] -0.0362

C[N+]1(C)C2CC(OC(=O)[C@H](CO)c3ccccc3)CC1C1OC12 (some centres undefined)
inactive: [5] 0.208 | [6] 0.126 | [7] 0.131 | [8] 0.157

CCNC(=O)[C@H]1O[C@@H](n2cnc3c(N)ncnc32)[C@H](O)[C@@H]1O
inactive: [5] 0.186 | [6] 0.0998 | [7] 0.0806 | [8] 0.122

COc1c2c(cc3c1OCO3)CCN(C)C2
inactive: [1] 0.00337 | [2] -0.0221 | [3] 0.133 | [4] 0.0446

COc1cccc2c1cc([N+](=O)[O-])c1c(C(=O)O)cc3c(c12)OCO3
inactive: [1] 0.0105 | [2] 0.00257 | [4] -0.0027
active: [3] -0.209

CC(N)Cc1c[nH]c2ccccc12 (centres undefined)
inactive: [5] 0.229 | [6] 0.175 | [7] 0.0609 | [8] 0.105

CCn1cnc2c(Nc3cccc(Cl)c3)nc(N[C@@H]3CCCC[C@@H]3N)nc21
inactive: [5] 0.222 | [6] 0.14 | [8] -0.0222
active: [7] -0.199

C[C@H]1C[C@@H](O)[C@]2(O)[C@@]13CC(=O)OC[C@@]2(C)[C@](C)(O)C(=O)C3
inactive: [1] 0.0914 | [2] -0.0111 | [3] 0.0806 | [4] 0.024

CN[C@@H]1C[C@H]2O[C@@](C)([C@@H]1OC)n1c3ccccc3c3c4c(c5c6ccccc6n2c5c31)C(=O)NC4
active: [9] -2.08 | [10] -1.86 | [1] -3.68 | [2] -3.78 | [3] -4.25 | [4] -4.31 | [11] -4.11 | [12] -4.31

CC(=O)O[C@H]1C[C@@H](OC(C)=O)C(C)(C)C2C[C@@H](OC(C)=O)[C@]3(C)C(CC[C@@]4(C)[C@H](c5ccoc5)C(=O)[C@H]5O[C@]543)[C@]21C (some centres undefined)
inactive: [1] 0.0663 | [2] 0.135 | [3] 0.0399 | [4] 0.171

c1ccc2c(c1)cc1ccc3cccc4ccc2c1c34
inactive: [1] 0.0949 | [2] 0.14 | [3] 0.11 | [4] 0.179

Reference: the supplement of paper PMC6089552
